# Reference: PubChem BioAssay
# Results filed as inconclusive are left out. Calls of active or inactive are those of the source. Rule as the data show it, unless noted: active = inhibition above about 80%; inactive = the rest.
# Tests used:
# [1] = compounds altering circadian rhythm period length – cell-based, LOPAC library, luminescence reporter (AID 2774; call rule not given here;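 also: values are relative to mean of DMSO wells on each plate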); conditions: circadian reporter cells, at 7 µM, actives lie on both sides
# [2] = viability loss in pontine glioma line – cell-based, SU-DIPG-XIII, MIPE5.0, CellTiter-Glo, qHTS, dose response (AID 1347064; cut-off not given, nearly all actives have AC50 up to about 23 µM); conditions: CellTiter-Glo ATP luminescence
# [3] = growth inhibition of DIPG cells – cell-based, MIPE4.0 library, CellTiter-Glo luminescence, qHTS (AID 1347066; cut-off not given, nearly all actives have AC50 up to about 30 µM;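 also: cells exposed to compound for 48 hours before readout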); conditions: SU-DIPG-VI viability, CellTiter-Glo ATP luminescence
# [4] = JHH-DIPG-1 glioma cell viability, MIPE5.0 library, CellTiter-Glo luminescence, qHTS (AID 1347067; cut-off not given, nearly all actives have AC50 up to about 26 µM;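 also: cells exposed to compound for 48 hours before readout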); conditions: JHH-DIPG-1 glioma viability, CellTiter-Glo ATP luminescence
# [5] = growth inhibition, single agent or in combination, cell-based, chromothripsis tumors, cisplatin or BGB combos (AID 1671449); conditions: LFS_MB_P medulloblastoma cells;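 also: cells exposed for 96 hours; 0% = vehicle DMSO and 100% = killing by high DMSO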
# [6] = growth inhibition, single agent and combos, cell-based, chromothripsis tumors, cisplatin or BGB combos (AID 1671450); conditions: HDN33 neuroblastoma cells, stronger effect = higher value;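 also: cells exposed to compound for four days; 0% = vehicle DMSO and 100% = cell killing by high DMSO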
# [7] = growth inhibition, single agents and combos, LFS_MB_1R, cell-based, cisplatin or BGB combos, synergistic combos for chromothripsis tumors (AID 1671452); conditions: LFS_MB_1R medulloblastoma cells, stronger effect = higher value;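 also: cells exposed for 96 hours before readout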
# [8] = growth inhibition, single agents and combos, HTB85, cell-based, BGB or cisplatin IC20 combos, synergistic combos for chromothripsis tumors (AID 1671453); conditions: HTB85 osteosarcoma cells, drug combinations, stronger effect = higher value;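 also: cells exposed for 96 hours before readout; 0% = vehicle DMSO and 100% = high DMSO killing control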
# [9] = growth inhibition, single agents and combos, CRL2098, cell-based, BGB or cisplatin IC20 combos, synergistic combos for chromothripsis tumors (AID 1671454); conditions: CRL2098 osteosarcoma cells, drug combinations, stronger effect = higher value;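 also: cells exposed for 96 h before readout; 0% = vehicle DMSO and 100% = killing by high DMSO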
# [10] = growth inhibition, single agents and combos, HD-MB03, cell-based, BGB or cisplatin IC20 combos, synergistic combos for chromothripsis tumors (AID 1671455; in the data active = inhibition above about 83%;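 also: 0% = vehicle DMSO and 100% = high DMSO as cytotoxic control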); conditions: HD-MB03 medulloblastoma cells, stronger effect = higher value
# [11] = growth inhibition, MDA-MB-436, cell-based, BGB or cisplatin combos, synergistic combos for chromothripsis tumors (AID 1671458; call rule not given here;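 also: cells exposed for 96 hours; 0% = vehicle DMSO and 100% = killing by high DMSO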); conditions: MDA-MB-436 breast carcinoma growth inhibition, drug combinations, stronger effect = higher value
# [12] = BT084 cell growth, single and combined drugs, ICGC_MB145, cisplatin and BGB IC40 combos (AID 1671461); conditions: BT084 medulloblastoma cells, drug combinations, stronger effect = higher value;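 also: cells exposed to drugs for 96 hours; 0% = vehicle DMSO and 100% = high DMSO full killing control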
# [13] = RCMB18 cell growth, single agent and combined, cisplatin and BGB IC40 combos (AID 1671462); conditions: RCMB18 medulloblastoma cells, stronger effect = higher value;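 also: cells exposed to compound for four days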
# [14] = CRL1545 cell growth, single agent and combined, cisplatin and BGB IC20 combos (AID 1671464); conditions: CRL1545 osteosarcoma cells, stronger effect = higher value;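 also: cells exposed to compound for 96 hours before readout; 0% = vehicle DMSO and 100% = high DMSO killing control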
# [15] = measured here: combination with BGB IC40, at 0.05 µM
# [16] = measured here: with BGB IC20 combination, at 0.5 µM
# [17] = measured here: with cisplatin IC20 combination, at 0.5 µM
# [18] = measured here: combination with cisplatin, at 0.5 µM
smiles,measurement,setting,value
CCOC(=O)Nc1ccc(NCc2ccc(F)cc2)nc1N,period change,[1],-0.33 h (inactive)
same,outcome,[2],inactive
same,outcome,[3],inactive
same,outcome,[4],inactive
same,inhibition,"[5]; at 0.5 µM, stronger effect = higher value",-13% (inactive)
same,inhibition,"[5]; measured here: combination with BGB IC20, at 0.005 µM",-4.33%
same,inhibition,"[5]; measured here: combination with BGB IC40, at 0.005 µM",50.9%
same,inhibition,[5]; [15],-18.8%
same,inhibition,"[5]; measured here: combination with cisplatin, at 0.5 µM, stronger effect = higher value",4.96%
same,inhibition,"[5]; measured here: combination with cisplatin, at 5 µM, stronger effect = higher value",-32.9%
same,inhibition,"[6]; BGB combo, at 5 µM",-49%
same,inhibition,[6]; at 0.5 µM,0.72% (inactive)
same,inhibition,"[6]; cisplatin combo, at 5 µM",-18.8%
same,inhibition,[6]; [16],-18.2%
same,inhibition,[6]; [17],17%
same,inhibition,"[6]; single agent, at 5 µM",-28.3%
same,inhibition,[7]; at 0.5 µM,-9.81% (inactive)
same,inhibition,[7]; [15],-17%
same,inhibition,[7]; [18],-23.8%
same,inhibition,"[7]; measured here: combination with cisplatin, at 5 µM",-29.7%
same,inhibition,[8]; at 0.5 µM,21.2% (inactive)
same,inhibition,"[8]; measured here: with BGB IC20, at 0.5 µM",57.6%
same,inhibition,"[8]; measured here: with BGB IC20, at 5 µM",10.9%
same,inhibition,"[8]; measured here: with cisplatin IC20, at 0.5 µM",-16.9%
same,inhibition,"[8]; measured here: with cisplatin IC20, at 5 µM",0.401%
same,inhibition,"[8]; single agent, at 5 µM",1.76%
same,inhibition,[9]; at 0.5 µM,-23.9% (inactive)
same,inhibition,"[9]; measured here: combination with BGB at IC20, at 0.5 µM",-12.9%
same,inhibition,"[9]; measured here: combination with cisplatin at IC20, at 0.5 µM",-33.8%
same,inhibition,[10]; at 0.5 µM,-9% (inactive)
same,inhibition,"[10]; measured here: combo with BGB at IC20, at 0.5 µM",-9.72%
same,inhibition,"[10]; measured here: combo with cisplatin at IC20, at 0.5 µM",-9.37%
same,inhibition,[11]; at 0.5 µM,-12.4% (inactive)
same,inhibition,"[11]; measured here: BGB combination, at 0.5 µM",-4.35%
same,inhibition,"[11]; measured here: BGB combination, at 5 µM",-17.6%
same,inhibition,"[11]; measured here: cisplatin combination, at 0.5 µM",-28%
same,inhibition,"[11]; measured here: cisplatin combination, at 5 µM",-26.4%
same,inhibition,[12]; at 0.5 µM,3.08% (inactive)
same,inhibition,"[12]; cisplatin combination, at 0.5 µM",2.67%
same,inhibition,"[12]; cisplatin combination, at 5 µM",-33.2%
same,inhibition,"[12]; measured here: BGB IC40 combination 0.05 uM, at 0.05 µM",71.5%
same,inhibition,"[12]; single agent, at 5 µM",2.9%
same,inhibition,[13]; at 0.5 µM,-10.8% (inactive)
same,inhibition,"[13]; cisplatin combo, at 5 µM",-27%
same,inhibition,"[13]; measured here: BGB IC40 combination, at 0.05 µM",4.05%
same,inhibition,[13]; [18],-15.1%
same,inhibition,"[13]; single agent, at 5 µM",-7.25%
same,inhibition,[14]; at 0.5 µM,5.77% (inactive)
same,inhibition,[14]; [16],-17.8%
same,inhibition,[14]; [17],16.2%
same,inhibition,"[14]; single agent, at 0.05 µM",-4.81%
same,inhibition,"[14]; single agent, at 5 µM",-34.9%
